Source: PubChem BioAssay
Shown are actives, neighbours in structure and some others; about 2.2% of the full set was active somewhere.
PAX8 reporter: PAX8 transcriptional activity inhibition; RMG-I TPO-luciferase reporter, SteadyGlo, 24 h; inhibition, % at 12.6 µM; 360,000 tested, 1.2% active;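 active means mean replicate inhibition at least 60% with every replicate also reaching 60%; inconclusive means only one of the two criteria is met; inactive means mean below 60% and not all replicates reaching 60%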;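 further: luciferase light reporting Pax8 driven TPO promoter activity; plate controls were median of neutral control wells for no effect and mitoxantrone controls for full effect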
LGR2 antag: inhibitors of bursicon-induced Drosophila LGR2 receptor cAMP signaling; HEK293 LGR2, CRE-luciferase, bursicon-stimulated, 4 h; inhibition, % at 9.99 µM; 380,000 tested, 0.35% active; AID 720647;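 active means drop in luminescence signal, shown as inhibition above about 50% in the replicate tests, limit read from the data, passing the limit was not always enough; inconclusive means probably only some replicates passing the limit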;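 further: agonist challenge used bursicon conditioned medium at about half maximal strength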
MITF TRPM1 inh: inhibitors of MITF-driven TRPM1 promoter in melanoma cells; SK-MEL-5 TRPM1 promoter luciferase, 24 h; inhibition, % at 12.5 µM; 330,000 tested, 0.83% active; AID 488899;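 active means mean inhibition across replicates of 60% or more, whatever share of single replicates reaches that level; inconclusive means some that reach 60%, reason not given; inactive means mean inhibition across replicates below 60%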
EWS-Fli block: EWS/Fli transcriptional activity inhibition. A673 NR0B1-luciferase reporter, viability-normalised. inhibition, % at 12.6 µM. 350,000 tested, 0.67% active;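 active means mean inhibition of at least 50% after viability correction, with every replicate also passing that limit; inconclusive means mean reaches 50% but only one of two replicates passes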;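 further: firefly luciferase signal divided by Alamar Blue viability fluorescence both relative to DMSO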
EBV LMP1 NFkB: inhibitors of Epstein-Barr LMP1-induced NF-kappaB reporter; LMP1-induced NF-kappaB luciferase reporter cells, luminescence; inhibition, % at 12.5 µM; 350,000 tested, 0.69% active; in the data active means inhibition above about 41%; inconclusive means no clear call, values can overlap the other calls;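 further: 0% = neutral control wells and 100% = reference inhibitor control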
PGC1a acetyl inh: modulators of PGC1a acetylation; U2OS PGC1a acetylation, AlphaScreen anti-acetyl-lysine; with virally co-expressed GCN5 acetyltransferase; 350,000 tested, 0.17% active; inhibition, % at 15.6 µM;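 active means every replicate shows inhibition of at least 40%; inconclusive means mean inhibition at least 40% but some replicate below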;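 further: 0% = neutral control wells and 100% = positive control wells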
DNA binder FP: DNA binding small molecules; shares compounds with EWS-Fli block; 640 tested, 2% active; salmon sperm DNA acridine orange fluorescence polarization; AC35, µM (top dose mostly 68 µM), inactives show top-dose activity change, negative = DNA binding;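 active means fitted curve reaches a 35% signal fall AC35 below twice the sample's top valid tested dose, actives reach about 48 µM in these data; inactive means the rest, including activity in the rising direction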;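 further: lower polarization ratio signals compound binding to DNA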
Active calls of the source: *; ? = inconclusive; . = not tested or not shown.

SMILES	PAX8 reporter	LGR2 antag	MITF TRPM1 inh	EWS-Fli block	EBV LMP1 NFkB	PGC1a acetyl inh	DNA binder FP
CCS(=O)(=O)N1CCC2(CC1)CN(S(=O)(=O)c1ccccc1)[C@@H](CO)c1c2c2ccc(OC)cc2n1C	.	-2	.	-7	.	-25	.
C[C@@H]1CN([C@@H](C)CO)C(=O)c2cc(NS(=O)(=O)c3ccccc3)ccc2O[C@@H](C)CCCCO[C@@H]1CN(C)C(=O)Nc1cccc2ccccc12	-1	21	.	12	.	-4	.
Nc1ccc2c(c1)OC1(CCCC1)O2	31	15	62*	68*	59*	2	-5%
Cc1nn(Cc2ccccc2Cl)c2sc(C(=O)Nc3ccccc3N3CCOCC3)cc12	43	1	11	50*	4	.	-12%
CNc1nc(C(=O)O)nc(N2CCOCC2)n1	.	4	-4	-4	-12	4	.
COc1ccc(S(=O)(=O)Nc2ccc3c(c2)C(=O)N([C@H](C)CO)C[C@@H](C)[C@@H](CN(C)CC2CCCCC2)OCCCC[C@H](C)O3)cc1	17	3	.	56*	.	-18	-12%
C[C@H](CO)N1C[C@H](C)[C@H](CN(C)Cc2ccc(Oc3ccccc3)cc2)Oc2ccc(NC(=O)CCCCCC(=O)Nc3ccccc3N)cc2CC1=O	16	1	.	61*	.	13	-12%
O=C(C1CCC1)N1CC2(C1)[C@H](c1ccccc1)[C@@H](CO)N2Cc1ccc(Cl)cc1	.	7	.	11	.	-11	.
CC(=O)Nc1ccc(-c2ccnc3c2CC(C(=O)NCc2ccco2)O3)cc1 (centres undefined)	?	-10	.	62*	.	.	.
O=C(C[C@H]1C[C@H]2c3cc(NC(=O)Nc4ccccc4)ccc3O[C@H]2[C@H](CO)O1)NC1CCCCC1	-2	-4	.	-4	.	4	.
O=C([C@H]1[C@H](CO)[C@H]2Cn3c(cccc3=O)[C@H]2N1Cc1ccncc1)N1CCCCC1	.	27	.	-1	.	.	.
COc1ccccc1NS(=O)(=O)c1cc(NC(=O)c2cc3ccccc3oc2=O)ccc1C	-5	-15	-21	82*	0	.	17%
COc1ccc(N2CCN(CC(=O)Nc3ncc(C)s3)CC2)cc1	4	13	-9	-2	-2	-2	.
CC1(C)CC(NC(=O)C2CCN(S(=O)(=O)c3ccccc3C(F)(F)F)CC2)CC(C)(C)N1	11	-3	4	5	3	-3	.
Cc1[nH]c(=S)sc1Cc1ccc(Cl)c(Cl)c1	1	-5	.	79*	.	.	-4%
C[C@@H]1CCCCO[C@@H](CN(C)C(=O)Nc2ccc(C(F)(F)F)cc2)[C@@H](C)CN([C@H](C)CO)C(=O)c2cc(NC(=O)Nc3ccc(F)cc3)ccc2O1	.	16	.	6	.	-1	.
COc1cc2c(c(OC)c1OC)C(=O)CC2	-5	7	0	5	-5	.	.
COC(=O)C1=C(C)N(Cc2ccccc2C(F)(F)F)C(=NCc2ccc(OC)cc2)NC1c1ccc(C(F)(F)F)cc1 (centres undefined)	37	5	.	55*	.	.	-7%
CO[C@H]1CN(C)C(=O)c2ccc(NC(=O)c3ccc(-c4ccccc4)cc3)cc2OC[C@H](C)NC[C@H]1C	?	8	.	83*	.	-45	-14%
CC1=NN(c2nc(-c3ccc(C)cc3)cs2)C(=O)C1N=Nc1ccccc1O (centres undefined)	-14	-7	69*	-11	-2	13	.
COc1ccc(Nc2oc(COc3ccccc3OC)nc2C#N)cc1	24	.	17	54*	56*	.	9%
COC1(OC)C(/C=C/c2ccc(C)cc2)C(C#N)(C#N)C1(OC)OC (centres undefined)	85*	.	28	.	3	-17	.
COC(=O)c1c(C)[nH]c(/C=N/Nc2ccccc2)c1C	-33	.	-97	54*	-12	-6	-17%
O=C(CC1CC1)N1CC(=O)N2[C@@H](CO)[C@@H](c3ccc(C#Cc4ccccc4)cc3)[C@@H]2C1	.	-7	.	-1	.	-5	.
Cc1nn(-c2ccccc2)c(Cl)c1C(=O)N1CCN(c2ncnc3c2cnn3-c2ccccc2)CC1	.	.	51	.	53*	?	.
SMILES	PAX8 reporter	LGR2 antag	MITF TRPM1 inh	EWS-Fli block	EBV LMP1 NFkB	PGC1a acetyl inh	DNA binder FP
C[C@H]1CN([C@@H](C)CO)C(=O)Cc2cc(NC(=O)Nc3ccc(F)cc3)ccc2O[C@H]1CN(C)C(=O)NC1CCCCC1	18	.	.	3	.	-2	.
Cc1ccc(COC(=O)c2nn(-c3ccccc3)nc2N)cc1	8	-49	-1	-9	-3	5	.
O=C(NC1CCCCC1c1ccccc1)c1ccccc1 (centres undefined)	-5	8	0	-2	-3	.	.
C[C@H](CO)N1C[C@H](C)[C@H](CN(C)S(=O)(=O)c2cccs2)OCCCC[C@H](C)Oc2ccc(NS(=O)(=O)c3ccc(Cl)cc3)cc2C1=O	?	14	.	6	.	-12	.
C[C@@H]1CN([C@H](C)CO)C(=O)Cc2cc(N(C)C)ccc2O[C@H]1CN(C)Cc1ccc(C(=O)Nc2ccccc2N)cc1	16	-4	.	59*	.	-27	-9%
C=C1C(=O)O[C@@H]2[C@H]1[C@@H](OC(=O)/C(C)=C/C)C/C(C)=C\C(=O)/C=C(\C)[C@@H]2O	98*	55*	96*	73*	67*	-198	-6%
C[C@@H]1CCCCO[C@@H](CN(C)C(=O)Nc2ccc(F)cc2)[C@@H](C)CN([C@@H](C)CO)C(=O)c2cc(NC(=O)Nc3ccc(C(F)(F)F)cc3)ccc2O1	.	7	.	-2	.	-3	.
COc1cccc(NC(=O)c2cc3ccccc3oc2=O)c1	-108	25	5	33	28	.	.
Fc1ccc(-n2cc(-c3ccccc3)c3c(N4CCOCC4)ncnc32)cc1	38	10	8	2	-1	3	.
CO[C@H](CN(C)C(=O)c1ccccc1F)[C@H](C)CN([C@H](C)CO)S(=O)(=O)c1ccc(Cl)cc1	.	-5	.	2	.	-6	.
COc1ccccc1/C=C1\SC(=S)N(CCC(=O)Nc2cc(C)on2)C1=O	-11	19	4	52*	-1	-7	4%
COc1ccc2c3c([nH]c2c1)[C@@H](CO)N(C(=O)Cc1ccccc1)CC31CN(C(=O)Cc2ccccc2)C1	-8	-2	.	6	.	1	.
C[C@H]1CN([C@@H](C)CO)C(=O)c2cc(NS(=O)(=O)c3ccc(Cl)cc3)ccc2O[C@H]1CN(C)Cc1ccc(C(=O)Nc2ccccc2N)cc1	4	-15	.	61*	.	3	-12%
O=C(Cc1ccc([N+](=O)[O-])cc1)N/N=C/c1ccc([N+](=O)[O-])o1	30	30	.	6	-28	-302	.
Cc1cc(NC(=O)CCN2C(=O)/C(=C/c3ccccc3Cl)SC2=S)no1	7	5	10	-5	0	.	.
